Source: PubChem
The list is not random: actives were taken first. Their share in the collection is about 2.8%.
Pol iota inh = inhibitors of human DNA polymerase iota | Pol iota fluorescent replication assay, 10 min | Q9UNA4 | Potency, µM (series often up to 115 µM), without a hit: at the top dose activity, negative = inhibition, hits mostly inhibitors | AID 588590 | actives 1% (n = 390,000); note: potency is the fitted concentration of half-maximal effect
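Fluorescent replication assay read twice, at 0 min and 10 min after adding 50 nM (final) substrate. Enzyme (10 nM) and compounds were first incubated 15 min at room temperature; enzyme-free buffer wells were negative controls.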
WRN inhibitor = WRN helicase (human) inhibition | WRN helicase unwinding, fluorescent forked duplex, kinetic | Potency, µM (highest dose often 114 µM), for the others: top-dose activity change, negative = inhibition, usual class: inhibitors | actives 0.46% (n = 360,000); note: potency is the fitted concentration of half-maximal effect; % is set by controls: 0 for no effect and ±100 for the full control effect; nearly all actives have a fitted effect of over 55% in size
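Kinetic red-fluorescence monitoring (525/598 nm) tracks WRN helicase activity after 100 nM fluorophore-quencher forked duplex and 2 mM ATP are added to 20 nM enzyme pretreated 15 min at room temperature with compound.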
POLB inh = blocks human DNA polymerase beta activity | Pol beta primer extension/strand displacement, fluorescence kinetic | Potency, µM (series often up to 114 µM), inactives show at the highest dose activity change, negative = inhibition, actives largely listed as inhibitors | actives 1.3% (n = 340,000) | AID 485314; note: potency is the fitted concentration of half-maximal effect; % is set by controls: 0 for no effect and ±100 for the full control effect
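Human Pol beta at 10 nM; strand-displacement substrate 50 nM final. Compound exposure 15 min at room temperature before start, reaction 10 min at room temperature.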
PI5P4Ka inh = blocks human PI5P4K alpha kinase activity; P48426; PI5P4Kalpha enzyme, ADP-Glo luminescence, 60 min; hits give low values; max response, %; actives 1.2% (n = 330,000); AID 652105; active = max response of -50% or lower; inconclusive = between -30% and -50%; inactive = -30% or higher; note: value at the top dose of about 77 µM; % is set by controls: 0 for no effect and ±100 for the full control effect
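Luminescence from ADP-Glo served as readout of PI5P4Kalpha activity in a qHTS format. Reaction: enzyme, substrate, compound, ATP at 5 microM final, 60 min at RT.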
Pol eta inh = blocks human DNA polymerase eta activity | AID 588591 | recombinant Pol eta, fluorescent DNA replication assay | Q9Y253 | Potency, µM (top dose mostly 114 µM), without a hit: top-dose activity change, negative = inhibition, hits mostly inhibitors | actives 1.2% (n = 390,000); note: potency is the fitted concentration of half-maximal effect; % is set by controls: 0 for no effect and ±100 for the full control effect
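Pol eta (10 nM) was preincubated with compounds for 15 min at room temperature, after which fluorescent replication substrate (50 nM final) was added to start the reaction. Fluorescence was read kinetically at 0 and 10 min.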
Pol kappa inh = DNA polymerase kappa (human) inhibition. AID 588579. Q9UBT6. Potency, µM (titrated, usually from 107 µM), for the others: top-dose activity, negative = inhibition, actives largely listed as inhibitors. purified Pol kappa, fluorescent DNA synthesis assay, 10 min. actives 0.53% (n = 400,000); note: potency is the fitted concentration of half-maximal effect; % is set by controls: 0 for no effect and ±100 for the full control effect
Target sequence (Q9UBT6 whole entry, looked up): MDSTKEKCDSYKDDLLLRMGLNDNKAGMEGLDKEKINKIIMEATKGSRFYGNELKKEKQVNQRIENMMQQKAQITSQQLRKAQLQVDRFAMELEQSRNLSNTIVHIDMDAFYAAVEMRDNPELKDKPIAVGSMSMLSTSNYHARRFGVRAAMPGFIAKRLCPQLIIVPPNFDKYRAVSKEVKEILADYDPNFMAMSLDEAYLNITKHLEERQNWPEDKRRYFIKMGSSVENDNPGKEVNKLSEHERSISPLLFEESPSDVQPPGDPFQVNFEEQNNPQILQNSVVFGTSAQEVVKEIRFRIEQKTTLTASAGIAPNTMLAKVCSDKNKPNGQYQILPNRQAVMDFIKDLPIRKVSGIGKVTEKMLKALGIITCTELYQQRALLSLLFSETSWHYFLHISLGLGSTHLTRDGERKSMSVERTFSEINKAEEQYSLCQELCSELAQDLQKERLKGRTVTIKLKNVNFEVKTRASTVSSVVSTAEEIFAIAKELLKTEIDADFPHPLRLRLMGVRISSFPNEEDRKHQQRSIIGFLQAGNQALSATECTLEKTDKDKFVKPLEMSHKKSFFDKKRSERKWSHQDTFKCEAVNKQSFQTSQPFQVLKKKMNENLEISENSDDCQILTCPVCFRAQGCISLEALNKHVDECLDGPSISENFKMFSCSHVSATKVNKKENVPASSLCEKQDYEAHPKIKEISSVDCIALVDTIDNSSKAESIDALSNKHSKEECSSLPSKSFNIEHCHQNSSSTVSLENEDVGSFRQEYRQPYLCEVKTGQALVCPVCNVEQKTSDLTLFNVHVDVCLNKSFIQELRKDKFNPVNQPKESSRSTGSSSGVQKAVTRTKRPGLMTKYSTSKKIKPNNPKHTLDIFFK
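Kinetic fluorescence screen: compound preincubated 15 min RT with 10 nM enzyme; 50 nM substrate (final) initiates; reads at 0/10 min.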
The depositor's hits bear a star; ? = inconclusive; . = no result shown; [ ] = another dose, or the depositor's remark. Unless noted, calls come from the whole dose curve; as a rule, active = well fitted curve in the direction sought with a large enough effect; inconclusive = small, poorly fitted or top-dose-only effect, or another doubt; inactive = no such curve, though single readings can be large; an effect the other way counts as inactive or inconclusive.

SMILES	Pol iota inh	WRN inhibitor	POLB inh	PI5P4Ka inh	Pol eta inh	Pol kappa inh
CCOc1ccc2ccccc2c1/C=N/NC(=O)c1cc(C)[nH]n1	23.7%	-7.7%	-3.8%	6.6	-13.6%	-3.3%
CN(C(=O)COn1nnc2ccc(Cl)cc21)C1CCS(=O)(=O)C1 (stereo unspecified)	1.0%	4.1%	.	1.1	6.2%	-4.6%
Cc1ccc(NC(=O)c2sc3nc(CCl)[nH]c(=O)c3c2C)c(C)c1	68.2%	-5.1%	-18.6%	-20.0	-13.6%	7.6%
Cc1cc(=O)[nH]c(-n2[nH]c3c(c2=O)CCCC3)n1	14.1µM*	-11.7%	11.3%	.	-14.6%	-14.6%
CC(=O)Nc1ccc(S(=O)(=O)O)c(OC(C)=O)c1	?	-4.0%	.	-2.6	-4.7%	-34.0%
COc1cccc2sc3ccc(NCc4ccc5c(c4)OCO5)cc3c(=O)c12	15.8µM*	-19.1%	?	-24.8	-5.6%	79.4µM*
CCOc1ccc(Cl)cc1C(c1c(C)[nH][nH]c1=O)c1c(C)[nH][nH]c1=O	?	4.9%	7.2%	1.2	-18.1%	-2.5%
O=C(COc1ccccc1Cl)Nc1cc(NC(=O)COc2ccccc2Cl)cc(C(=O)O)c1	140.3%	-33.8%	79.4µM*	-13.8	-17.3%	-12.7%
COc1cc(Br)ccc1C1C(C(=O)Nc2ccc(C)cc2C)=C(C)Nc2nnnn21 (stereo unspecified)	-18.0%	.	-18.9%	.	-24.4%	7.9%
CC(Sc1nnc(-c2ccncc2)n1-c1ccc(F)cc1)C(=O)NC1CC1 (stereo unspecified)	-2.7%	5.8%	.	0.4	-12.2%	18.8%
Nc1c2c(=O)oc(-c3ccccc3)cc2nn1-c1ccccc1	-0.6%	-16.1%	17.2%	.	-5.9%	-7.7%
COc1cccc(NC(=O)/C=C/c2ccco2)c1	19.9%	-3.8%	-8.5%	-4.2	-14.7%	-12.2%
N[C@@]1(C(=O)O)CO[C@H]2[C@H](C(=O)O)[C@H]21	.	.	.	.	.	-11.0%[60.1 µM]
CCOC(=O)c1sc(N2C(=O)C(O)=C(C(=O)c3ccc(C)o3)C2c2cccc([N+](=O)[O-])c2)nc1C (stereo unspecified)	36.1%	-2.6%	-11.4%	-51.2*	-7.9%	-1.0%
COc1cc([N+](=O)[O-])cc(/C=N/NC(=O)c2cc(-c3ccccc3)nc3ccccc23)c1O	18.1%	-1.2%	-21.8%	-57.3*	-17.8%	7.5%
Cc1cc(=O)n2nc(N3CCC(C(=O)Nc4ccc(Br)c(C)c4)CC3)sc2n1	25.3%	.	-8.2%	.	-24.1%	-8.4%
C(=N\Nc1ccc2nncn2n1)/c1ccco1	150.0%	-6.0%	-24.6%	-2.3	-19.0%	-9.2%
CCCN1C(=O)c2[nH]nc(-c3ccccc3O)c2C1c1ccc(OCc2ccccc2)c(OCC)c1 (stereo unspecified)	12.7%	.	-2.3%	.	-22.5%	0.0%
COc1ccc(-c2cc(C(=O)N3CCN(c4ncccn4)CC3)c3ccccc3n2)cc1	-1.0%	1.1%	.	-0.6	-12.3%	6.3%
CC(C)CC(=O)Nc1ccc(S(=O)(=O)Nc2cc3c(cc2N2CCOCC2)n(C)c(=O)c(=O)n3C)cc1	26.3%	.	0.6%	.	-14.9%	-2.8%
Cc1ccccc1N(CC(=O)NCCSCc1ccco1)S(C)(=O)=O	56.2µM*	-18.1%	?	.	-11.1%	-11.0%
O=C(Nc1cccc(Cl)c1)c1ccc(=O)[nH]n1	17.8µM*	-27.4%	4.2%	3.7	-30.0%	-4.5%
COc1ccccc1C(=O)Nc1ccnn1C1CCN(Cc2cnc(N(C)C)s2)CC1	17.0%	5.2%	89.1µM*	-0.3	-9.0%	1.4%
CC(C(=O)NC1C(=O)N2C(C(=O)O)=C(CSc3nnnn3C)CSC12)n1cc(Cl)cn1 (stereo unspecified)	?	-3.5%	?	-2.3	35.5µM*	-17.4%
O=C(N/N=C/c1cccnc1)c1ccccc1OCc1ccc(Cl)cc1	.	.	2.5%	.	.	.
SMILES	Pol iota inh	WRN inhibitor	POLB inh	PI5P4Ka inh	Pol eta inh	Pol kappa inh
Cc1cc(C)c2c(=O)n(CC(=O)NC3CCCC3)sc2n1	?	2.2%	11.5%	-64.2*	-2.6%	-21.5%
Cc1ccc(/C=C/C2=Cc3c(sc(NC(=O)CSc4n[nH]c(N)n4)c3C#N)C(C)(C)C2)o1	.	.	39.8µM*	.	.	.
O=[N+]([O-])c1ccc(-c2csc(Nc3ccccc3)n2)cc1	25.0%	.	.	.	.	4.1%
O=C(C[n+]1ccc(C(=O)N/N=C/c2ccc(Br)cc2)cc1)c1ccccc1	16.1%	-0.7%	-1.4%	-6.7	?	1.0%
CC(=O)Nc1cccc(NC(=S)Nc2cccc(Cl)c2C)c1	?	-4.0%	-2.1%	6.4	-3.4%	-14.2%
CO/N=C(\C(=O)N[C@@H]1C(=O)N2C(C(=O)[O-])=C(C[N+]3(C)CCCC3)CS[C@@H]12)c1csc(N)n1	.	.	.	.	.	-3.1%[12 µM]
CN(C)S(=O)(=O)c1ccc(-c2csc(N/N=C/c3ccc(O)cc3)n2)cc1	?	-12.1%	6.1%	-63.3*	-11.9%	-6.4%
c1ccc(-n2ncc3c(NC4CCCC4)ncnc32)cc1	1.7%	.	8.6%	.	-12.7%	5.3%[60.1 µM]
COc1ccccc1CNC(=O)c1ccccc1C(=O)NC(CC(C)C)C(=O)NCc1ccccc1OC (stereo unspecified)	70.8µM*	1.6%	4.5%	3.1	-34.1%	-11.8%
COc1cc(OC)c(/C=C/c2ccc3ccccc3n2)c(OC)c1	?	.	.	.	.	-26.2%
Cc1cc(C)c(C#N)c(SCc2ccc(F)cc2)n1	-8.6%	2.4%	-2.7%	-5.5	-1.3%	6.2%
CC(=O)Nc1ccc(NC(=O)C(OC(=O)c2ccccc2)C(OC(=O)c2ccccc2)C(=O)O)cc1 (stereo unspecified)	62.4%	-7.1%	-21.7%	0.6	-0.1%	-22.1%
O=C(OC(C(=O)O)C(OC(=O)c1ccccc1)C(=O)NCc1ccccc1)c1ccccc1 (stereo unspecified)	89.1µM*	1.6%	27.2%	.	-9.5%	-6.2%
COc1ccccc1NS(=O)(=O)c1cccc(C(=O)N/N=C/c2ccc(OCC(=O)O)cc2)c1	-2.5%	-8.0%	-27.1%	-3.0	-15.2%	1.9%
C#CCCc1cocc1/C=[N+](\[O-])c1ccc(C(=O)OCC)cc1	35.5µM*	-9.0%	.	?	2.7%	?
O=C(COc1ccc(/C=N/NC(=O)c2ccncc2)cc1)Nc1ccc([N+](=O)[O-])cc1	-9.9%	8.8%[57.1 µM]	23.5%	-1.5	-5.8%	-2.0%
O=C(O)c1ccccc1-n1ncc2c1/C(=C/c1ccc(Cl)cc1)CC2	.	.	39.8µM*	.	.	.
COc1ccc(CCNc2nc3ccccc3c3nc(-c4cccc(C)c4)nn23)cc1OC	1.2%	.	0.0%	.	-1.9%	-12.7%
Cc1cc(C)n(/N=C/c2ccco2)c(=O)c1C#N	?	-3.1%	39.8µM*	-14.2	-15.6%	-12.7%
CCCCNC(=O)CSc1nc2cc3c(cc2c(=O)n1CCCC(=O)NCc1ccc2c(c1)OCO2)OCO3	89.1µM*	.	38.4%	.	-5.1%	-5.4%[60.1 µM]
CC1(N2CCOCC2)CC2(O)C(=[N+]1[O-])CCc1c2no[n+]1[O-] (stereo unspecified)	?	?	2.2%	-18.8	17.8µM*	?
